Reference: the supplement of paper PMC9694430

Columns and labels:
Assay in all cases: thermal shift delta Tm vs DMSO control; higher = stronger stabilization (binding)
Details in all cases: 12.5 µM; protein concentration 2 µM
[1] = tested on: LOC_OS02G45750-cb003
Outline: (§1)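 Thermal shift values come from differential scanning fluorimetry on purified rice kinase domains made in E. coli, with melting temperatures obtained from Boltzmann fits. Samples of 19.5 μl held 2 μM kinase, 100 mM potassium phosphate pH 7.5, 150 mM NaCl, 10% glycerol, 5 × SYPRO Orange and compound in DMSO, and were heated from 25°C to 95°C at 0.05°C/s. Each shift is a triplicate mean relative to the DMSO-only protein sample.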

[2] = tested on: LOC_OS02G54510-cb004
Outline: as §1

[3] = tested on: LOC_OS03G04050-cb001
Outline: as §1

[4] = tested on: LOC_OS03G12390-cb001
Outline: as §1

[5] = tested on: LOC_OS03G27990-cb004
Outline: as §1

[6] = tested on: LOC_OS03G50450-cb001
Outline: as §1

[7] = tested on: LOC_OS03G50810-cb003
Outline: as §1

[8] = tested on: LOC_OS04G35114-cb001
Outline: as §1

[9] = tested on: T1, LOC_OS04G38480-cb003
T1 sequence (whole entry): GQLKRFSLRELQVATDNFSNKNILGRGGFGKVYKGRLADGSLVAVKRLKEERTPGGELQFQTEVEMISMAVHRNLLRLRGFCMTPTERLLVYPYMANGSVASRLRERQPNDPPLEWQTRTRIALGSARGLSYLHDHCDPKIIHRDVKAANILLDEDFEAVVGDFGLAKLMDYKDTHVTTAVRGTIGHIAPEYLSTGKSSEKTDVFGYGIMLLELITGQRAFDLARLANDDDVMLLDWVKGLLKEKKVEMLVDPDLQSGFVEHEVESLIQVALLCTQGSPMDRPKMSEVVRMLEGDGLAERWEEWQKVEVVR
Outline: as §1

[10] = tested on: T2, LOC_OS04G41100-cb001
T2 sequence (whole entry): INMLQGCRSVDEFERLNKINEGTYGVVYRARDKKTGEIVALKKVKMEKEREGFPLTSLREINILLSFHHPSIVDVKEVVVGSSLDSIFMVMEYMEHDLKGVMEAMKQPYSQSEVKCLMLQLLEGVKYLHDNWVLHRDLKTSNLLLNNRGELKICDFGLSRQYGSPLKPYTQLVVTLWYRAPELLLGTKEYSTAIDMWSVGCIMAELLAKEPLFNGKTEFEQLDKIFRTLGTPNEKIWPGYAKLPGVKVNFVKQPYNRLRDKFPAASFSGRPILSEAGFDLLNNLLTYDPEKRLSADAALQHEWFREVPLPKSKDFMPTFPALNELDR
Outline: as §1

[11] = tested on: LOC_OS04G57630-cb004
Outline: as §1

[12] = tested on: LOC_OS05G07850-cb002
Outline: as §1

[13] = tested on: LOC_OS05G16824-cb004
Outline: as §1

[14] = tested on: LOC_OS05G28520-cb001
Outline: as §1

[15] = tested on: LOC_OS05G30820-cb001
Outline: as §1

[16] = tested on: LOC_OS05G43570-cb004
Outline: as §1

[17] = tested on: LOC_OS06G16330-cb003
Chain of LOC_OS06G16330-cb003 (as listed by the source): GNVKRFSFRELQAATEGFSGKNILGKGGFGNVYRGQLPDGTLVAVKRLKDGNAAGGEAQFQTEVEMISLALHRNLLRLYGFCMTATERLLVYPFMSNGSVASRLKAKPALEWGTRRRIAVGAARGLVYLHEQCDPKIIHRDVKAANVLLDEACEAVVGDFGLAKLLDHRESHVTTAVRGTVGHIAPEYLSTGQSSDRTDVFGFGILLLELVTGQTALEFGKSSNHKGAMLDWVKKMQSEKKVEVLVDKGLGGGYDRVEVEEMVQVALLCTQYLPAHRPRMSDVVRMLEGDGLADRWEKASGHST
Outline: as §1

[18] = tested on: T3, LOC_OS06G22820-cb001
T3 sequence (whole entry): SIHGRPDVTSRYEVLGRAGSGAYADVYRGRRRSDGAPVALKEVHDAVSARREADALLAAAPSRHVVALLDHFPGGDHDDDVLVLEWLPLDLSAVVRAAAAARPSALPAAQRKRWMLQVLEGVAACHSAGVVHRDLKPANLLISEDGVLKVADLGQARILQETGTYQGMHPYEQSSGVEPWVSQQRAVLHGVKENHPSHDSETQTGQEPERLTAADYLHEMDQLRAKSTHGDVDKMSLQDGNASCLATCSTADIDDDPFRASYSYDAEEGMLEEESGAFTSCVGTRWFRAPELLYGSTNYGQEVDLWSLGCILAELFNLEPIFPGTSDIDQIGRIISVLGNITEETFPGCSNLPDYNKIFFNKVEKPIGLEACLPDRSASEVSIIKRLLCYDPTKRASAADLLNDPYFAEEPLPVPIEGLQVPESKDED
Outline: as §1

[19] = tested on: LOC_OS07G06570-cb004
Outline: as §1

[20] = tested on: LOC_OS07G07230-cb001
Outline: as §1
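Note: purified Escherichia coli-expressed rice kinase domain construct.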

C=CC(=O)Nc1cccc(C)c1Nc1ncc2cc(-c3c(Cl)c(OC)cc(OC)c3Cl)ccc2n1
thermal shift delta Tm [1]: 1.09 °C | thermal shift delta Tm [2]: 0.44 °C | thermal shift delta Tm [3]: 0.49 °C | thermal shift delta Tm [4]: -0.06 °C | thermal shift delta Tm [5]: 0.28 °C | thermal shift delta Tm [6]: 0.23 °C | thermal shift delta Tm [7]: 0.27 °C | thermal shift delta Tm [8]: 0.49 °C | thermal shift delta Tm [9]: 2.08 °C | thermal shift delta Tm [10]: 0.27 °C | thermal shift delta Tm [11]: 0.51 °C | thermal shift delta Tm [12]: 0.53 °C | thermal shift delta Tm [13]: -0.76 °C | thermal shift delta Tm [14]: 0.18 °C | thermal shift delta Tm [15]: 0.34 °C | thermal shift delta Tm [16]: 0.48 °C | thermal shift delta Tm [17]: -5.85 °C | thermal shift delta Tm [18]: 0.33 °C | thermal shift delta Tm [19]: 0.84 °C | thermal shift delta Tm [20]: 0.04 °C

CC[C@@H]1C(=O)N(C)c2cnc(Nc3ccc(C(=O)NC4CCN(C)CC4)cc3OC)nc2N1C1CCCC1
thermal shift delta Tm [1]: 1.12 °C | thermal shift delta Tm [2]: 0.21 °C | thermal shift delta Tm [3]: 0.16 °C | thermal shift delta Tm [4]: 2.23 °C | thermal shift delta Tm [5]: -0.16 °C | thermal shift delta Tm [6]: -0.26 °C | thermal shift delta Tm [7]: 0.11 °C | thermal shift delta Tm [8]: 0.67 °C | thermal shift delta Tm [9]: -0.31 °C | thermal shift delta Tm [10]: 0.39 °C | thermal shift delta Tm [11]: -0.45 °C | thermal shift delta Tm [12]: 0.42 °C | thermal shift delta Tm [13]: 1.14 °C | thermal shift delta Tm [14]: 0.12 °C | thermal shift delta Tm [15]: 0.28 °C | thermal shift delta Tm [16]: 0.24 °C | thermal shift delta Tm [17]: 0.39 °C | thermal shift delta Tm [18]: 0.4 °C | thermal shift delta Tm [19]: 0.75 °C | thermal shift delta Tm [20]: 0.09 °C

COc1cc2ncnc(Oc3ccc(CC(=O)Nc4cnn(C(C)C)c4)cc3)c2cc1OC
thermal shift delta Tm [1]: 0.54 °C | thermal shift delta Tm [2]: 0.74 °C | thermal shift delta Tm [3]: 0.53 °C | thermal shift delta Tm [4]: 0.37 °C | thermal shift delta Tm [5]: 0.19 °C | thermal shift delta Tm [6]: 0.01 °C | thermal shift delta Tm [7]: 0.5 °C | thermal shift delta Tm [8]: 2.1 °C | thermal shift delta Tm [9]: 1.49 °C | thermal shift delta Tm [10]: 0.32 °C | thermal shift delta Tm [11]: 1.78 °C | thermal shift delta Tm [12]: 8.95 °C | thermal shift delta Tm [13]: 0.86 °C | thermal shift delta Tm [14]: 0.43 °C | thermal shift delta Tm [15]: 0.37 °C | thermal shift delta Tm [16]: -0.02 °C | thermal shift delta Tm [17]: 0.82 °C | thermal shift delta Tm [18]: 0.41 °C | thermal shift delta Tm [19]: 1.54 °C | thermal shift delta Tm [20]: 0.45 °C

O=C1NC(=O)C(c2ccccc2[N+](=O)[O-])=C1Nc1ccc(O)c(Cl)c1
thermal shift delta Tm [1]: 1.34 °C | thermal shift delta Tm [2]: 0.07 °C | thermal shift delta Tm [3]: 0.14 °C | thermal shift delta Tm [4]: 2.25 °C | thermal shift delta Tm [5]: 0.15 °C | thermal shift delta Tm [6]: -0.05 °C | thermal shift delta Tm [7]: 0.88 °C | thermal shift delta Tm [8]: 1.02 °C | thermal shift delta Tm [9]: 2.72 °C | thermal shift delta Tm [10]: 0.23 °C | thermal shift delta Tm [11]: -0.28 °C | thermal shift delta Tm [12]: 4.16 °C | thermal shift delta Tm [13]: -13.3 °C | thermal shift delta Tm [14]: 1.12 °C | thermal shift delta Tm [15]: 0.7 °C | thermal shift delta Tm [16]: 0.82 °C | thermal shift delta Tm [17]: -0.2 °C | thermal shift delta Tm [18]: 0.75 °C | thermal shift delta Tm [19]: 2.88 °C | thermal shift delta Tm [20]: 0.07 °C

CC(C)c1cnn2c(NCc3ccccc3)cc(NCCCCCCN)nc12
thermal shift delta Tm [1]: 0.67 °C | thermal shift delta Tm [2]: 0.22 °C | thermal shift delta Tm [3]: 0.33 °C | thermal shift delta Tm [4]: -0.19 °C | thermal shift delta Tm [5]: 0.14 °C | thermal shift delta Tm [6]: 0.34 °C | thermal shift delta Tm [7]: 0.19 °C | thermal shift delta Tm [8]: 0.56 °C | thermal shift delta Tm [9]: -0.44 °C | thermal shift delta Tm [10]: 0.32 °C | thermal shift delta Tm [11]: -0.33 °C | thermal shift delta Tm [12]: -0.23 °C | thermal shift delta Tm [13]: -2.84 °C | thermal shift delta Tm [14]: 0.27 °C | thermal shift delta Tm [15]: 0.42 °C | thermal shift delta Tm [16]: 0.43 °C | thermal shift delta Tm [17]: -0.05 °C | thermal shift delta Tm [18]: 0.96 °C | thermal shift delta Tm [19]: 1.35 °C | thermal shift delta Tm [20]: 0.18 °C

CN(C)C/C=C/C(=O)Nc1ccc(C(=O)Nc2cccc(Nc3ncc(Cl)c(-c4c[nH]c5ccccc45)n3)c2)cc1
thermal shift delta Tm [1]: 6.63 °C | thermal shift delta Tm [2]: 2.87 °C | thermal shift delta Tm [3]: 0.82 °C | thermal shift delta Tm [4]: 10.8 °C | thermal shift delta Tm [5]: 4.72 °C | thermal shift delta Tm [6]: 5.94 °C | thermal shift delta Tm [7]: 5.98 °C | thermal shift delta Tm [8]: 1.96 °C | thermal shift delta Tm [9]: 4.69 °C | thermal shift delta Tm [10]: 1.76 °C | thermal shift delta Tm [11]: 2.1 °C | thermal shift delta Tm [12]: 11.2 °C | thermal shift delta Tm [13]: 11.9 °C | thermal shift delta Tm [14]: 4.57 °C | thermal shift delta Tm [15]: 5.85 °C | thermal shift delta Tm [16]: 1.59 °C | thermal shift delta Tm [17]: 11.2 °C | thermal shift delta Tm [18]: 0.86 °C | thermal shift delta Tm [19]: 1.53 °C | thermal shift delta Tm [20]: 0.68 °C

O=C(O)c1ccc2c(c1)nc(Nc1cccc(Cl)c1)c1ccncc12 [Silmitasertib (CX-4945)]
thermal shift delta Tm [1]: 1.82 °C | thermal shift delta Tm [2]: 1.5 °C | thermal shift delta Tm [3]: 0.25 °C | thermal shift delta Tm [4]: 4.4 °C | thermal shift delta Tm [5]: 4.14 °C | thermal shift delta Tm [6]: 0.83 °C | thermal shift delta Tm [7]: 1.55 °C | thermal shift delta Tm [8]: 6.87 °C | thermal shift delta Tm [9]: 1.13 °C | thermal shift delta Tm [10]: 0.77 °C | thermal shift delta Tm [11]: 0.56 °C | thermal shift delta Tm [12]: 8.41 °C | thermal shift delta Tm [13]: 3.01 °C | thermal shift delta Tm [14]: 0.57 °C | thermal shift delta Tm [15]: 0.68 °C | thermal shift delta Tm [16]: 0.46 °C | thermal shift delta Tm [17]: 3.05 °C | thermal shift delta Tm [18]: 0.65 °C | thermal shift delta Tm [19]: 1.59 °C | thermal shift delta Tm [20]: 0.82 °C

CCc1nc(C(N)=O)c(Nc2ccc(N3CCC(N4CCN(C)CC4)CC3)c(OC)c2)nc1NC1CCOCC1 [Gilteritinib (ASP2215)]
thermal shift delta Tm [1]: 9.25 °C | thermal shift delta Tm [2]: 3.16 °C | thermal shift delta Tm [3]: 0.4 °C | thermal shift delta Tm [4]: 9.74 °C | thermal shift delta Tm [5]: 8.74 °C | thermal shift delta Tm [6]: 5.63 °C | thermal shift delta Tm [7]: 8.56 °C | thermal shift delta Tm [8]: 11.4 °C | thermal shift delta Tm [9]: 6.15 °C | thermal shift delta Tm [10]: 0.57 °C | thermal shift delta Tm [11]: 5.73 °C | thermal shift delta Tm [12]: 17.4 °C | thermal shift delta Tm [13]: 9.44 °C | thermal shift delta Tm [14]: 1.33 °C | thermal shift delta Tm [15]: 0.92 °C | thermal shift delta Tm [16]: 1.54 °C | thermal shift delta Tm [17]: 15.3 °C | thermal shift delta Tm [18]: 0.74 °C | thermal shift delta Tm [19]: 1.35 °C | thermal shift delta Tm [20]: 0.17 °C

COc1cc2c(cc1OC)[C@@H]1C(=O)c3ccc4c(c3O[C@@H]1CO2)C=CC(C)(C)O4 [Deguelin]
thermal shift delta Tm [1]: 0.46 °C | thermal shift delta Tm [2]: -0.02 °C | thermal shift delta Tm [3]: 0.25 °C | thermal shift delta Tm [4]: -0.38 °C | thermal shift delta Tm [5]: 0.07 °C | thermal shift delta Tm [6]: 0.4 °C | thermal shift delta Tm [7]: 0.24 °C | thermal shift delta Tm [8]: 0.63 °C | thermal shift delta Tm [9]: 1.39 °C | thermal shift delta Tm [10]: 0.34 °C | thermal shift delta Tm [11]: 0.18 °C | thermal shift delta Tm [12]: -0.44 °C | thermal shift delta Tm [13]: -0.75 °C | thermal shift delta Tm [14]: -0.03 °C | thermal shift delta Tm [15]: -0.19 °C | thermal shift delta Tm [16]: 0.47 °C | thermal shift delta Tm [17]: -0.59 °C | thermal shift delta Tm [18]: 0.97 °C | thermal shift delta Tm [19]: 0.49 °C | thermal shift delta Tm [20]: -0.57 °C
